Where “and” joins values, the source holds several entries; their conditions need not be identical. Identical values can stand only once. Screen size: about 360,000 compounds; about 9,100 (2.5%) were called active. Inconclusive results (about 4%) are left out. This is one part of a sample in which actives are shown more often than they occur. Rule as the data show it: active = max response below about -50%; inconclusive = no clear call, values can overlap the other calls; inactive = above that.
% is scaled to controls: 0 for no effect and ±100 for the full control effect.

Chain of D(3) dopamine receptor (Homo sapiens) (P35462 whole entry, looked up): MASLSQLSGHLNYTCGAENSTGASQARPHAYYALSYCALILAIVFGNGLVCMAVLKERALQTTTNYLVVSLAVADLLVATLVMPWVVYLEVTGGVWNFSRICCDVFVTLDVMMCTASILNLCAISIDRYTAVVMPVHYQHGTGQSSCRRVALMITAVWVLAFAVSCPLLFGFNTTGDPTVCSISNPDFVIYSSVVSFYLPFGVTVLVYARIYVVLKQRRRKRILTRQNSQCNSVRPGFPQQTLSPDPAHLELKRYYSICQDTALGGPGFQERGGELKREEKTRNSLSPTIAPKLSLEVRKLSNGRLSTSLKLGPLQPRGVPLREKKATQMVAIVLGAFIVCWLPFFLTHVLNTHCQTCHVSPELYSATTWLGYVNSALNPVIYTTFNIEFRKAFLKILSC

The target in the test is D(3) dopamine receptor (Homo sapiens) (UniProt P35462). The experiment in a line: qHTS of D3 Dopamine Receptor Antagonist: qHTS. To be noted: D3R cells, DiscoveRx beta-arrestin luminescence, antagonist mode; hits give low values. The procedure, abridged:
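Cells expressing the human receptor were seeded at 1500 cells/well, incubated overnight at 37 degrees C in 5% CO2, then exposed to library compounds with dopamine controls for 90 minutes at 37 degrees C before luminescent detection.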
Background: In qHTS, concentration-response curves come from the screen itself.
With `CC(C)(C)OC(=O)N1CCN(C(=O)c2[nH]c(C(F)(F)F)nc2-c2ccccc2)CC1`, the max response, negative = inhibition is 11.8% (inactive). The same measure for `CCOC(=O)C1(C)CCCN(C(=O)c2ccc(F)c(Cl)c2)C1` (centres undefined): 104% (inactive); for `Cc1cc(NC(=O)CCN2CCN(Cc3ccccc3)CC2)ccc1Br`: -20.3% (inactive); for `Clc1nc(NC2CCCC2)nc(N2CCOCC2)n1`: 16.5% (inactive). `CCOC(=O)N1CCN(CCC(=O)Nc2cc(OC)ccc2OC)CC1`: the max response, negative = inhibition was 2% (inactive).

Consider `C[C@H](CO)N1C[C@H](C)[C@@H](CN(C)Cc2ccc3c(c2)OCO3)OCc2cnnn2CCCC1=O`, for which the max response, negative = inhibition was 9.24% (inactive). The same measure for `Fc1ccccc1/C=N/n1c(-c2cccnc2)n[nH]c1=S`: -11.6% (inactive); for `O=C(CN1C(=O)NC2(CCc3ccccc32)C1=O)NC1CCCCC1` (centres undefined): -24.4% (inactive). The same measure for `OCCc1ccc(NCCc2ccco2)cc1`: 11.1% (inactive); for `c1ccc(-c2nccc(-c3ccc(-n4cnc5ccccc54)cc3)n2)nc1`: -53.4% (active); for `Cc1ccc(F)c(S(=O)(=O)NC(=O)C2(C)CCN2C(=O)c2ccco2)c1` (centres undefined): 0% (inactive).

On to `COc1ccc(S(=O)(=O)N2CCC(C(=O)NCCC(=O)NCCc3cccc(F)c3)CC2)cc1`, for which the max response, negative = inhibition is 9.47% (inactive). Turning to `CC1CCCC(C)N1C(=O)COC(=O)c1ccccc1C(=O)c1ccccc1` (centres undefined), the max response, negative = inhibition was -17.2% (inactive).

For `CC1(C(=O)Nc2cccc(Oc3ccccc3)c2)CCN1Cc1ccccc1Cl` (centres undefined), the max response, negative = inhibition was 11.7% (inactive). The same measure for `O=C1NC[C@H](CCCCN2CCN(CCc3ccccc3)C(=O)C2=O)N(CC2CCCCC2)C1=O`: 2.55% (inactive); for `CCCCCCCCN1C(=O)[C@H](CC(=O)NCc2cccc3ccccc23)C[C@@]2(C(=O)OC)CCCCC=C12`: 10.6% (inactive). The same measure for `COc1ccc(C(=O)OCC(=O)NCC2CCCCC2)cc1S(=O)(=O)N1CCCc2ccccc21`: 8.09% (inactive); for `CCc1nc2ccc(C(=O)NCc3ccc(OC)cc3)cn2c1N(CC)Cc1cccc(Br)c1`: 0% (inactive). As to `CCN(CC)CCCNC(=O)c1cc(-c2cccc(Cl)c2)on1`, the max response, negative = inhibition was -19.8% (inactive). The same measure for `FC(F)(F)Oc1ccccc1C(c1nnnn1C1CCCCC1)N1CCN(C/C=C/c2ccccc2)CC1` (centres undefined): -77.9% (active). The same measure for `COc1cc(C(O)c2nc(-c3cccc(C(=O)O)c3)cs2)ccc1F` (centres undefined): 5.94% (inactive). The same measure for `O=C1c2ccccc2C(=O)C1C(=O)C1CC1`: 4.87% (inactive).

Turning to `COc1ccc(CN2CCN(C(=O)c3cc(C4CC4)nn3-c3ccccc3)CC2)cc1F`, the max response, negative = inhibition is -50% (active). For the compound `CCOC(=O)N(C)c1c(CC)nc2c(OCc3ccccc3C(=O)OC)cccn12`, the max response, negative = inhibition is -50.7% (active).

Regarding `COc1ccc(S(=O)(=O)NC(=O)C2(C)CCN2C(=O)c2ccccc2CCc2ccccc2)cc1` (centres undefined), the max response, negative = inhibition is -6.13% (inactive). The same measure for `COc1ccc(Cl)cc1NC(=O)C(C)N1CCc2ccccc21` (centres undefined): -7.48% (inactive). The same measure for `CCOC(=O)C=Cc1ccc(C(=O)OCC)[nH]1`: 20.2% (inactive).

With `COC(=O)[C@@]12C[C@@H](CC(=O)N3CCC(c4ccccc4)CC3)C(=O)N(Cc3ccccc3)C1=CCC(C)(C)C2`, the max response, negative = inhibition is 15.3% (inactive). On to `CCc1nn(CCCN2CCN(c3cccc(Cl)c3)CC2)c(=O)n1CCOc1ccccc1`, for which the max response, negative = inhibition was -77.2% (active) and -89.6% (active). The same measure for `Cc1nnc(SCCCn2c(N3CCCCC3)nc3c2c(=O)[nH]c(=O)n3C)s1`: 17.6% (inactive); for `O=CNc1cc(-c2ccc(C(=O)N3CCOCC3)cc2)cn2c(-c3ccc(F)cc3)cnc12`: -24.2% (inactive); for `CCc1nnc(NC(=O)c2cc(S(=O)(=O)N3CCCCC3)ccc2C)s1`: -2.53% (inactive). The same measure for `CC1=C(C(=O)N2CCOCC2)CC(CC(=O)NCc2cccc3ccccc23)C(=O)N1CCC1=CCCCC1` (centres undefined): -26.6% (inactive); for `CN(C)C(=O)c1cccn(Cc2cccc(C(F)(F)F)c2)c1=O`: 22.1% (inactive). For `CC1=NN(c2ccc(Cl)c(C(=O)O)c2)C(=O)/C1=C/c1ccc(-c2ccccc2[N+](=O)[O-])o1`, the max response, negative = inhibition was 8.21% (inactive). The same measure for `CC(=O)OCC(C)n1c(=O)c2ccccc2n1C(C)=O` (centres undefined): 0.665% (inactive); for `COC(=O)[C@]12CCCCC=C1N(CCC1=CCCCC1)C(=O)[C@H](CC(=O)N1CCSCC1)C2`: -7.56% (inactive); for `CCc1ccc(-c2nnn(Cc3nc4ccccc4s3)n2)cc1`: 12.9% (inactive). The same measure for `O=C(Nc1ccc(S(=O)(=O)N2CCc3ccccc3C2)cc1)c1ccccc1`: 19.5% (inactive).

As for `COc1ccc(-c2csc(Nc3cccc(C)n3)n2)cc1OC`, the max response, negative = inhibition is 42.5% (inactive).

For the compound `CCN1C(=O)/C(=C\N2CCN(c3cccc(Cl)c3)CC2)SC1=S`, the max response, negative = inhibition is -22.6% (inactive).

Take `O=C(c1ccc(C(F)(F)F)cc1)N1CCC(=O)N([C@H](COCc2ccccc2)Cc2ccccc2)CC1`: the max response, negative = inhibition was -26.4% (inactive). The same measure for `Cc1ccc2[nH]cc(CCNC(=O)C3CCCCC3)c2c1`: 11.6% (inactive); for `C[C@H]1Cn2cnc(C(=O)N[C@H](C)c3ccccc3)c2C(=O)N1`: -3.02% (inactive). With `O=C(NCc1ccc(F)cc1)c1cc(C2CCCCN2C(=O)C2CCCCC2)on1` (centres undefined), the max response, negative = inhibition is 2.42% (inactive).

Consider `Cc1ccc(-c2c[n+](CC(=O)Nc3ccccc3)c3n2CCC3)cc1`, for which the max response, negative = inhibition is -65.6% (active).

Take `Cc1nnc(SCC(=O)N/N=C/c2cn(-c3ccccc3)nc2-c2ccc(F)cc2)n1-c1ccccc1`: the max response, negative = inhibition was -52.1% (active).

Take `O=C(NC1CCN(Cc2ccccc2)CC1)c1cc(Br)c(Br)[nH]1`: the max response, negative = inhibition was -86.7% (active).

`CCOc1ccc(CN2CCCN(C)CC2)cc1`: the max response, negative = inhibition was -29.1% (inactive). The same measure for `COc1cccc(NC(=O)[C@H](Cc2c[nH]c3ccccc23)NC(=O)[C@@H]2Cc3ccccc3CN2)c1`: 0% (inactive). The same measure for `CCCCc1c(-c2ccc(Br)cc2)ncn1CCc1ccccc1OC`: 65.6% (inactive); for `Cc1cc2cc3n(c2nn1)N=C(Cl)CC3`: 10.6% (inactive); for `Brc1ccc(CN2CC[C@H]3C=CCc4cccc(c43)C2)cc1`: -107% (active). The same measure for `CC1CCCN(CC(=O)Nc2cc(Cl)ccc2Oc2ccccc2)C1` (centres undefined): 0.948% (inactive).
